Data published in PubChem BioAssay AID488835 (Broad Institute, 2010).
The campaign covered roughly 1,400 compounds. About 140 (10%) were called active.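 The calls were made as follows: active = Half-maximal inhibitory dose from the fit at or below ten times the top valid tested dose; inconclusive = Invalid fit, or flat curve showing 30 to 70% inhibition; inactive = the rest.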 A selection follows. Measured potencies and affinities stand elsewhere.

Target: Lysine-specific demethylase 4C (Homo sapiens) (UniProt Q9H3R0)
Assay: inhibition of JMJD2C H3K9me3 demethylation – biochemical, DELFIA europium, cherry-picked samples, dose response (AID 488835);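 also: signal is the H3K9me2 demethylation product detected by a dimethyl-specific antibody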
Details: GST-JMJD2C(1-420); series mostly up to 6 µM; activity change, negative = inhibition: at the top concentration

Lysine-specific demethylase 4C (Homo sapiens), sequence (Q9H3R0 1-420 limits assumed): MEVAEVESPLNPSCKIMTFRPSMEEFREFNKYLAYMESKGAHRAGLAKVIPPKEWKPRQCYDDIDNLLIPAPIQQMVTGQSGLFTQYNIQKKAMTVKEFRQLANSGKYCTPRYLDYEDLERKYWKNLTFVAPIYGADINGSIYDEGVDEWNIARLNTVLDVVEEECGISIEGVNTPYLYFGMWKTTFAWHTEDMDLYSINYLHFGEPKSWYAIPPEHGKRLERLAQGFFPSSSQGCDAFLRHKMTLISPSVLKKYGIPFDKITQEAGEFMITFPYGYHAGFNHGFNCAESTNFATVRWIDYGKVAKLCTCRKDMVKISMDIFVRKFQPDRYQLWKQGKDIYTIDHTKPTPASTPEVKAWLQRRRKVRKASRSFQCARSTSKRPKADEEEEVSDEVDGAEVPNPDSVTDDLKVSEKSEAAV

Activity change, negative = inhibition, inactive:
CC1Oc2ccccc2N(Cc2ccccc2Cl)C1=O (stereo not drawn) -6.49%
CCOC(=O)C1=C(CSc2nc(-c3ccncc3)ccc2C#N)OC(N)=C(C#N)C1c1cccnc1 (stereo not drawn) 6.47%
CCn1c(SCC(=O)NCC(=O)Nc2ccc(F)cc2)nnc1-c1ccncc1 6.22%
Cc1nc2sc(C(c3cccc(F)c3)N3CCOCC3)c(O)n2n1 (stereo not drawn) 17.7%
Cc1cc(=S)c2cccc(C)c2[nH]1 -4.31%
CC(C)CC1c2[nH]c3ccccc3c2CCN1C(=O)c1cnccn1 (stereo not drawn) 0.531%
Cc1noc(C)c1S(=O)(=O)N(C)C[C@H]1Oc2c(cccc2N(C)C)C(=O)N([C@H](C)CO)C[C@@H]1C 0.203%
CCOC(=O)c1c(C)[nH]c(C(=O)CN2CCOCC2)c1C 1.01%
FC(F)(F)c1cccc(NCc2cn3cccnc3n2)c1 0.0929%
Cc1ccc(OCc2nnnn2-c2ccccc2)cc1 7.63%
O=C(Nc1cccnc1)c1ccccc1Oc1ccccc1 6.39%
Cc1nnc(N(C)C(=O)c2ccccn2)s1 1.59%
CCOc1cc(NC(=S)NCCOC)c(OCC)cc1NC(=O)c1cccs1 0.117%
O=C(COc1c(CO)cc(Br)cc1CO)NC1CCCc2ccccc21 (stereo not drawn) 1.18%
CCOC(=O)N1CCN(C(=S)NC(C)(C)C)CC1 2.56%
Cc1cccc(CN2CCC(Oc3ccc(C(=O)N4CCCC4)cc3)CC2)n1 0.665%
CCOC(=O)c1c(S(=O)(=O)N2CCCC(C(=O)Nc3ccc(C)cn3)C2)c(C)n(C)c1C (stereo not drawn) 1.81%
CCOC(=O)c1c(S(=O)(=O)NCC(=O)Nc2cccc(C)c2C)c(C)n(C)c1C 0.0665%
CCCCCCC(=O)N1CCN(c2cc3c(cc2F)c(=O)c(C(=O)O)cn3CC)CC1 2.64%
c1csc(Cn2nnnc2CN2CCN(c3nc4ccccc4s3)CC2)c1 4.59%
O=C(NCc1nnc(SCC(=O)N2CCCC2)o1)c1c(F)cccc1Cl 7.98%
CCC(=O)Nc1cc2c(C)cc(=O)oc2cc1C 2.25%
COc1ccc(C(=O)Nc2ncc3c(n2)CC(c2ccco2)CC3=O)cc1 (stereo not drawn) -3.57%
O=C(Nc1ccc(-c2csc(Nc3ccc(Cl)cc3)n2)cc1)c1ccccc1 -0.901%
C[C@H]1CN([C@@H](C)CO)C(=O)c2cc(NC(=O)C3CCCCC3)ccc2O[C@H]1CN(C)S(=O)(=O)c1ccccc1 2.4%
COC(=O)[C@]1(C)N[C@H](CN(C)S(=O)(=O)c2ccc(C)cc2)[C@@H]2C(=O)N(Cc3ccccc3)C(=O)[C@@H]21 -6.44%
O=c1oc2ccccc2c(O)c1C=NCc1ccccn1 4.68%
Cc1ccc(Nc2nc3nonc3nc2N(C)C)cc1 15.1%
O=C(CC(=O)N/N=C/c1c(F)cccc1Cl)NCc1ccccc1 0.208%
COc1ccc(NC(=O)N(C)C[C@@H]2Oc3c(NC(=O)Nc4c(C)noc4C)cccc3C(=O)N([C@@H](C)CO)C[C@@H]2C)cc1 1.21%
Cc1ccc(S(=O)(=O)Nc2ccc3c(c2)C(=O)N([C@H](C)CO)C[C@H](C)[C@@H](CN(C)Cc2ccccc2)O3)cc1 9.34%
COCCCNC(=O)c1ccc2c(c1)CCN2S(C)(=O)=O -3.97%
Nc1c(C(=O)OCC2CCCO2)c2nc3ccccc3nc2n1C1CCCC1 (stereo not drawn) -6.76%
Cn1c2ccccc2c2c(C(=O)N3CCN(c4ccccn4)CC3)cn(C3CCCC3)c(=O)c21 4.51%
Cn1c(CNC(=O)c2ccccc2F)nnc1SCC(=O)Nc1nnc(C2CC2)s1 -7.32%
COC(=O)C1CN(S(=O)(=O)c2ccc(C)cc2)CCN1S(=O)(=O)c1ccc(C)cc1 (stereo not drawn) 12.1%
CCOC(=O)c1ccc(N2C(=O)C(C)=C(C)C2=O)cc1 11.2%
CCCCCC1CC(=O)N(Cc2ccccc2)C(=O)N1 (stereo not drawn) -2.93%
CCN1c2ccccc2-c2nc3ccccc3n2C1c1ccccn1 (stereo not drawn) 3.39%
Cn1c(=O)c2c(ncn2CCN(CCO)Cc2ccccc2)n(C)c1=O 9.04%
CCCCn1c(N)c(N(CC)C(=O)c2ccco2)c(=O)[nH]c1=O -4.81%
CCN(C(=O)C(C)Sc1ccc(S(=O)(=O)N2CCOCC2)cn1)c1ccccc1 (stereo not drawn) -3.51%
CCCCC1CCC(C(=O)N(CC(C)C)c2c(N)n(Cc3ccccc3)c(=O)[nH]c2=O)CC1 (stereo not drawn) 1.3%
CCCCN(C(=S)NC(=O)c1cc(OC)c(OC)c(OC)c1)c1c(N)n(Cc2ccccc2)c(=O)[nH]c1=O 3.98%
Cc1cccc(NCc2ccc(O)c3ncccc23)c1 10.8%
COCCn1nnnc1C(c1ccccc1)N1CCN(C(=O)c2ccco2)CC1 (stereo not drawn) 44.7%
Cc1ccc([N+](=O)[O-])cc1N=C(c1cccc([N+](=O)[O-])c1)N1CCOCC1 4.23%
COc1cccc(Oc2nccc(N(C)C)c2C#N)c1 -0.396%
CC(C)CCSc1cc(NCCO)c([N+](=O)[O-])c2nonc12 1.05%
COc1cc2c(cc1CNC[C@H]1O[C@@H](n3cnc4c(N)ncnc43)[C@H](O)[C@@H]1O)OCO2 4.11%
CC(OC(=O)c1cccnc1SCc1cc(=O)n2ccccc2n1)c1ccccn1 (stereo not drawn) 16%
CN(C(=O)c1ccc(NC(=O)Cc2ccc(NC(=O)C3CCN(C(=O)C4CC4)CC3)cc2)cc1)C1CC1 -1.05%
O=C(Nc1c(F)cc(F)cc1Br)c1ccco1 -0.923%
CC(C)NC(=O)Nc1ccc2c(c1)C(=O)N([C@H](C)CO)C[C@H](C)[C@@H](CN(C)C(=O)Nc1ccccc1)O2 3.67%
Nc1nc(C2CC(=O)OC23CCCCC3)cs1 (stereo not drawn) 3.34%
CCOc1cc(/C=N/NC(=O)C(=O)N/N=C/c2ccc(O)c(OCC)c2)ccc1O -5.54%
O=C(O)c1ccc2c(c1)nnn2C1CCCCC1 4.91%
Cc1oc(C(C)(C)C)cc1C(=O)N1CCN(c2ncccc2C(F)(F)F)CC1 5.17%
O=[N+]([O-])c1ccccc1S(=O)(=O)N1CCN(Cc2ccc3c(c2)OCO3)CC1 4.3%
CC(=O)c1c(C(C)=O)c(C)n(-c2nc(-c3cccs3)c(C)s2)c1C -10.4%
COc1cc(-c2nnco2)cc(OC)c1OC 5.49%
Cc1c(NC(=O)C2Cc3ccccc3CN2C(=O)c2ccco2)c(=O)n(-c2ccccc2)n1C (stereo not drawn) 3.99%
CCCCNC(=O)CC1N=C2c3ccccc3N=C(SCC(=O)Nc3cccc(C)c3)N2C1=O (stereo not drawn) 10.2%
O=C(CNC(=O)c1ccc(S(=O)(=O)N2CCCC2)cc1)N/N=C/c1ccccc1 1.45%
C[C@H](CO)N1C[C@H](C)[C@@H](CN(C)C(=O)Nc2ccc3c(c2)OCO3)Oc2c(NS(=O)(=O)c3ccc(F)cc3)cccc2C1=O 4.84%
Cc1cc(C(=O)Nc2sc3c(c2C#N)CCC(C)C3)no1 (stereo not drawn) 2.2%
COc1ccc(/C(C)=N/Nc2nccnc2Cl)cc1 -1.3%
CNC[C@@H]1Oc2ccc(NC(=O)Nc3cccc4ccccc34)cc2C(=O)N([C@@H](C)CO)C[C@@H]1C 1.77%
COc1ccc(NC(=O)N(C)C[C@H]2Oc3c(NC(=O)C4CCCCC4)cccc3C(=O)N([C@H](C)CO)C[C@@H]2C)cc1 -4.45%
CC(=O)N/C(=C\c1ccccc1)C(=O)OCC(=O)NC1CCCC1 9.51%
Cc1ccc(S(=O)(=O)N2[C@@H](c3ccc(Cl)c(Cl)c3)C(C(=O)O)=C[C@H]2C(C)(C)C)cc1 0.0975%
NC(=O)C1CCN(c2nc(-c3ccccc3Br)cs2)CC1 -3.63%
CC(NC(=O)CCC(=O)c1ccc(F)cc1)C1CC2CCC1C2 (stereo not drawn) -1.93%
Cc1ccc(S(=O)(=O)N2CCOC2CNC(=O)C(=O)NCCc2ccc(S(N)(=O)=O)cc2)cc1 (stereo not drawn) 2.02%
Cn1c(=O)[nH]c(=O)c2c1nc(N1CCc3ccccc3C1)n2CCSc1nc2ccccc2s1 -1.35%
CC[C@H]1CCCCc2ccccc2[C@@H](C(=O)C[C@@H](O)CC(C)=O)OC1=O 1.48%
Cn1c(=O)c2c(nc(NC3CCCCC3)n2Cc2ccccc2)n(C)c1=O 1.97%
CCOc1ccc2nc(NC(=O)CS(=O)(=O)c3ccc(C)cc3)sc2c1 4.69%
CCc1ccc([C@@H]2CC=C(C(=O)O)[C@H](c3ccc(Br)cc3)N2S(=O)(=O)c2ccc(C)cc2)cc1 -7.79%
CC[C@@H]1C=C(C(=O)O)[C@H](c2ccc(C)cc2)N1S(=O)(=O)c1ccc(C)cc1 6.18%
O=C(CSc1ncccn1)NCc1ccc(F)cc1 5.88%
C[C@H](CO)N1C[C@H](C)[C@H](CN(C)Cc2ccc(Oc3ccccc3)cc2)Oc2ccc(NC(=O)Nc3cccc4ccccc34)cc2CC1=O -7.19%
COc1ccc(N2CCN(C(=O)Cn3nnc(-c4ccc(N(C)C)cc4)n3)CC2)cc1 3.8%
Cc1nn(Cc2ccc([N+](=O)[O-])cc2)c(=O)n1-c1cccc(Cl)c1 3.54%
O=C(c1oc(=O)c2ccccc2c1-c1ccccc1)N1CCOCC1 7.13%
O=C(CSc1ncccn1)Nc1ccc(S(=O)(=O)N2CCCCC2)cc1 -1.65%
O=C(Nc1ccccc1)Nc1ccc(S(=O)(=O)N2CCCCC2)cc1 -7.48%
Cc1noc(C)c1NC(=O)Nc1cccc2c1O[C@H](CN(C)S(=O)(=O)c1cccs1)[C@@H](C)CN([C@H](C)CO)C2=O 3.8%
COC(=O)c1cc(OC)c(OC)cc1NC(=O)Cn1nnc(-c2ccccc2Cl)n1 4.22%
CC12CN3CC(C)(CN(C1)C3c1ccc3ccccc3c1O)C2=O (stereo not drawn) 10.4%
COc1ccc2c(C(=O)NCCCCO)c(-c3ccc(S(C)(=O)=O)cc3)sc2c1 3.4%
C#CC[N+]1(CC#Cc2ccc(C#CC[N+]3(CC#C)CCOCC3)cc2)CCOCC1 -11%
CSc1nc(N2CCN(C)CC2)c2c(c1C#N)CC(C)(C)OC2 -4.52%
Cc1ccc(NC(=O)CSc2ncccn2)c([N+](=O)[O-])c1 -0.734%
Nc1nnc(SC2CC(=O)N(c3ccccc3)C2=O)s1 (stereo not drawn) 1.05%
C=CCN(C(=O)Nc1ccccc1)C1CC(=O)N(c2ccc(OC)cc2)C1=O (stereo not drawn) -1.23%
Cc1nnc2c(N3CCN(C(=O)c4ccco4)CC3)nc3ccccc3n12 1.2%
Cc1c(C(=O)Nc2ccc3c(c2)OCO3)sc2ncn(CC(=O)N3CC(C)CC(C)C3)c(=O)c12 (stereo not drawn) 12.4%
